The text below walks through data of the supplement of paper PMC11219838.

The experiment concerns Meloidogyne hapla J2. Nature of the experiment: proportion of mobile M. hapla J2 relative to DMSO control (fraction of DMSO control); higher = more viable, less nematicidal, active = 0.7 or less. As to conditions: 60 µM; 5 days; temperature: 20 °C. The method, then:
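DODA library (846 commercial 1,3,4- and 1,2,4-oxadiazole compounds plus commercial nematicide controls) screened at a single dose of 60 µM (0.6% DMSO) in 96-well plates, two biological replicates. Read-outs: C. elegans N2 L1 survival/reproduction score at day 6, 20 °C (0: 0-10 worms, 1: 11-20, 2: 21-50, 3: >50, 4: overgrown/starved). C. elegans daf-2 dauer, D. dipsaci and M. hapla J2 mobility at day 5, 20 °C, and P. penetrans mobility at day 5, 20 °C, each relative to DMSO controls. M. hapla egg hatching at day 12, 25 °C, relative to the mean of 8 DMSO wells on the same plate.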
Consider `CC(C)NC(=O)N1CC(=O)N(c2cc(Cl)cc(Cl)c2)C1=O` [iprodione], for which the “proportion of mobile M. hapla J2” value was 1.03 (inactive).

Take `CNC(=O)O/N=C(\SC)C(=O)N(C)C` [oxamyl]: the “proportion of mobile M. hapla J2” value was 0.936 (inactive).

As to `CC[C@H](C)[C@H]1O[C@]2(C=C[C@@H]1C)C[C@@H]1C[C@@H](C/C=C(\C)[C@@H](O[C@H]3C[C@H](OC)[C@@H](O[C@H]4C[C@H](OC)[C@@H](O)[C@H](C)O4)[C@H](C)O3)[C@@H](C)/C=C/C=C3\CO[C@@H]4[C@H](O)C(C)=C[C@@H](C(=O)O1)[C@]34O)O2.CO[C@H]1C[C@H](O[C@H]2[C@H](C)O[C@@H](O[C@@H]3/C(C)=C/C[C@@H]4C[C@@H](C[C@]5(C=C[C@H](C)[C@@H](C(C)C)O5)O4)OC(=O)[C@@H]4C=C(C)[C@@H](O)[C@H]5OC/C(=C\C=C\[C@@H]3C)[C@]54O)C[C@@H]2OC)O[C@@H](C)[C@@H]1O` [abamectin], the “proportion of mobile M. hapla J2” value is 1.03 (inactive).

Regarding `O=C(NCCc1ncc(C(F)(F)F)cc1Cl)c1ccccc1C(F)(F)F` [fluopyram], the “proportion of mobile M. hapla J2” value was 0.653 (active).
